Reference: paper PMC7862700, “An all-to-all approach to the identification of sequence-specific readers for epigenetic DNA modifications on cytosine”

Assays:
Experiment in all cases: DAPPL (digital affinity profiling via proximity ligation, sequencing); 10 mM Tris-HCl pH 7.5, 50 mM NaCl, 1 mM DTT, 4% glycerol, room temperature, 30 min; GST-TFs on glutathione beads, 16-mer random dsDNA library, 0.1% formaldehyde crosslink after washing; high values mean tight binding
Details in all cases: protein: recombinant; tags: N-terminal GST; dsDNA, one strand shown
ERG = target: T1, ERG (Homo sapiens, UniProt P11308 1-479)
T1 sequence: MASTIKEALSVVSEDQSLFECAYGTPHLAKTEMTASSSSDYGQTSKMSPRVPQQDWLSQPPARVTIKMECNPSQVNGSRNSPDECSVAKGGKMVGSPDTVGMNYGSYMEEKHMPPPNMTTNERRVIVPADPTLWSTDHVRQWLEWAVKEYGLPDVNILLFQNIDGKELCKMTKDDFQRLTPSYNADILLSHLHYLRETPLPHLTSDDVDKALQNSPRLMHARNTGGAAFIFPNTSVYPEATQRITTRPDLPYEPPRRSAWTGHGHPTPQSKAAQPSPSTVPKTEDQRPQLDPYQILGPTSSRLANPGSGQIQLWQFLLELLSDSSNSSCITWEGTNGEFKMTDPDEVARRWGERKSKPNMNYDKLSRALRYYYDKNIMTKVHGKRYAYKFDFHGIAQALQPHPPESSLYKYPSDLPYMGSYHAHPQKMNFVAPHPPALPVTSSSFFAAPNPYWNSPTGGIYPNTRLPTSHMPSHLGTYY
Outline: (§1)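 The binding signal reported is, for every hexamer, its read frequency for a factor over its read frequency for the tag-only sample. Reads came from pools of yeast-expressed, GST-fused human transcription factors on glutathione beads, barcoded with DNA and mixed with that sample, which were incubated with 200 nmole of a random double-stranded 16-mer DNA library in Tris/NaCl/DTT/glycerol buffer at room temperature for 30 min. After washing, the pools were crosslinked with 0.1% formaldehyde, proximity-ligated with BsaI/T4 ligase for 1 h at 37 °C, PCR-amplified and sequenced on an Illumina NextSeq500.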

EHF = target: T2, EHF (Homo sapiens, UniProt Q9NZC4 1-300)
T2 sequence: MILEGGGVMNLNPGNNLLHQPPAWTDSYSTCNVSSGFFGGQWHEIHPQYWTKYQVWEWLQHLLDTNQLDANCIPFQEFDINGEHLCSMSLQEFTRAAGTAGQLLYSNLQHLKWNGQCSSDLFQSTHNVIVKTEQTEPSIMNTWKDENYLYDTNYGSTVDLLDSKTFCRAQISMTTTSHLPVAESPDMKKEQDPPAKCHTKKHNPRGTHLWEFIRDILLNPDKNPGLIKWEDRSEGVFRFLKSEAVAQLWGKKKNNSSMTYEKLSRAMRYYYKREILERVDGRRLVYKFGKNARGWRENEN
Outline: as §1

ELK3 = target: T3, ELK3 (Homo sapiens, UniProt P41970 1-407)
T3 sequence: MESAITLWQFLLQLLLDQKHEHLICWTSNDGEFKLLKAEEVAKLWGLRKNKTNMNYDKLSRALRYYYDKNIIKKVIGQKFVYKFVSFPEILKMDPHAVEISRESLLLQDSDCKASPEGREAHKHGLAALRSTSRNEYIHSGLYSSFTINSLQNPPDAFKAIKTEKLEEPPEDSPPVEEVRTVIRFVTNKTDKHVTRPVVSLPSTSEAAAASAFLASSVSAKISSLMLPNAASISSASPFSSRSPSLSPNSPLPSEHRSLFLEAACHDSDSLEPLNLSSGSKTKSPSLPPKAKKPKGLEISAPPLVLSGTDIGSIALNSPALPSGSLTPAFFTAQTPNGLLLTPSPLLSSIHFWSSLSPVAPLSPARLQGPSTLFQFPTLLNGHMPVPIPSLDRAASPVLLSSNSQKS
Outline: as §1

SPIC = target: T4, SPIC (Homo sapiens, UniProt Q8N5J4 1-248)
T4 sequence: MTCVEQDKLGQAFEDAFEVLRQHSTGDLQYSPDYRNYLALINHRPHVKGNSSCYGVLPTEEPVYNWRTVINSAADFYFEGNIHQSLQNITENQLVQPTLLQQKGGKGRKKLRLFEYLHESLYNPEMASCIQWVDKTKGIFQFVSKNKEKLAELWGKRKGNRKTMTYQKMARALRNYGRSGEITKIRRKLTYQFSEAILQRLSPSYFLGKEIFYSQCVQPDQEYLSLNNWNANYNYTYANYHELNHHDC
Outline: as §1

ELF4 = ELF4 (Homo sapiens, UniProt Q99607 1-663)
Outline: as §1

ELK4 = target: T5, ELK4 (Homo sapiens, UniProt P28324-2 1-405)
T5 sequence: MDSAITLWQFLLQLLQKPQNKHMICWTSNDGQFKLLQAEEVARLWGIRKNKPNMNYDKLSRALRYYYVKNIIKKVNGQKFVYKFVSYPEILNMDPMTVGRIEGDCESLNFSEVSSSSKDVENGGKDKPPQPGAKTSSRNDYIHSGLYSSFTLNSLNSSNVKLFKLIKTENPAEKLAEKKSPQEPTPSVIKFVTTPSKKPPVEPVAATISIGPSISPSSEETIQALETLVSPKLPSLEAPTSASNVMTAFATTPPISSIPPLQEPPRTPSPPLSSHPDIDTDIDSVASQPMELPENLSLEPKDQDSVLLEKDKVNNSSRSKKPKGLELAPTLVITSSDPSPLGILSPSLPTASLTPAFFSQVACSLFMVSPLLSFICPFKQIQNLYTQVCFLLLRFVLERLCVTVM
Outline: as §1

ELF3 = target: T6, ELF3 (Homo sapiens, UniProt P78545 1-371)
T6 sequence: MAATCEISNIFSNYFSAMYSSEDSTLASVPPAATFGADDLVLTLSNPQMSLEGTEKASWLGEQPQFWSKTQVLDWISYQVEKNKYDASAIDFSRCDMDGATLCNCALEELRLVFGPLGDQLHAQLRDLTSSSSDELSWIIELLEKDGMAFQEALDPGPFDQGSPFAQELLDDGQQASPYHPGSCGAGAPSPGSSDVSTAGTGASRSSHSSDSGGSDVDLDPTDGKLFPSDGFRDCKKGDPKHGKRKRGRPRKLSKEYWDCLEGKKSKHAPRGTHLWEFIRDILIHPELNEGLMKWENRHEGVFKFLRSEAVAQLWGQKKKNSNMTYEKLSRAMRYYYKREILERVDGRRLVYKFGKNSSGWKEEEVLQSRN
Outline: as §1

ETV1 = ETV1 (Homo sapiens, UniProt P50549 1-477)
Outline: as §1

ERF = target: T7, ERF (Homo sapiens, UniProt P50548 1-548)
T7 sequence: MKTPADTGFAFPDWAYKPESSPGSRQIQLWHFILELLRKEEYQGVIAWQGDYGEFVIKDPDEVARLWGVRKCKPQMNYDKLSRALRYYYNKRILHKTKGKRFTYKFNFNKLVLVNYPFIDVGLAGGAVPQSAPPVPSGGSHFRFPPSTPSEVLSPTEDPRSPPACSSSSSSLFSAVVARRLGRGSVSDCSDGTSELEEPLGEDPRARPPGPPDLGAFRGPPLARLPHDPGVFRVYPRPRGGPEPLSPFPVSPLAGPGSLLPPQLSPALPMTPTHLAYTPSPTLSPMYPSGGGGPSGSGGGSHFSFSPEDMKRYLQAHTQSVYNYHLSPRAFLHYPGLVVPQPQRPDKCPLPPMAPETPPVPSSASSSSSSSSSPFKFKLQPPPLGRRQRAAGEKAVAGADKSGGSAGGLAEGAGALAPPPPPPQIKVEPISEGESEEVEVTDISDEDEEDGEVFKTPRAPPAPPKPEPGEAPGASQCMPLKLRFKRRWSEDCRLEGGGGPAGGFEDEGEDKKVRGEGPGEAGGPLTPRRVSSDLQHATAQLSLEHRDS
Outline: as §1

SPDEF = target: T8, SPDEF (Homo sapiens, UniProt O95238 1-335)
T8 sequence: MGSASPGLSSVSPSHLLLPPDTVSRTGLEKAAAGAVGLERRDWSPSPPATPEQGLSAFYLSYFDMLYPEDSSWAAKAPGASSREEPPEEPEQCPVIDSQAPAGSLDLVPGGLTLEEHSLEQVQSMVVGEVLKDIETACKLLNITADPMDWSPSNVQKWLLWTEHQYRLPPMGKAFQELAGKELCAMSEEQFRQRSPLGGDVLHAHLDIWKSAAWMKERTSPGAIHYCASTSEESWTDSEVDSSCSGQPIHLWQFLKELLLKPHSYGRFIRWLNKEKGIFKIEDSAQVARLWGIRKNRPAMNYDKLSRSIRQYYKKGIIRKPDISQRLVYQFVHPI
Outline: as §1

ETV7 = target: T9, ETV7 (Homo sapiens, UniProt Q9Y603 1-341)
T9 sequence: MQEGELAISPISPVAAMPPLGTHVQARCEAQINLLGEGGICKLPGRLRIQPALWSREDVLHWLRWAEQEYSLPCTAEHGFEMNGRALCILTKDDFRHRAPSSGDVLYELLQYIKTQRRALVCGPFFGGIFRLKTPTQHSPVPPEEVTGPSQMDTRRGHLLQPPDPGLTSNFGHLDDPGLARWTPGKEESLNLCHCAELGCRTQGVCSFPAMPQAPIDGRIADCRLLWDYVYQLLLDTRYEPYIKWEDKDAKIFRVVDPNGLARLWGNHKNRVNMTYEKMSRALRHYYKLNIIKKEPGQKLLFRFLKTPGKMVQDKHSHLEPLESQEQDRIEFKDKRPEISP
Outline: as §1

ETV6 = ETV6 (Homo sapiens, UniProt P41212 1-452)
Outline: as §1

Sequence of ETV6 (P41212 whole entry): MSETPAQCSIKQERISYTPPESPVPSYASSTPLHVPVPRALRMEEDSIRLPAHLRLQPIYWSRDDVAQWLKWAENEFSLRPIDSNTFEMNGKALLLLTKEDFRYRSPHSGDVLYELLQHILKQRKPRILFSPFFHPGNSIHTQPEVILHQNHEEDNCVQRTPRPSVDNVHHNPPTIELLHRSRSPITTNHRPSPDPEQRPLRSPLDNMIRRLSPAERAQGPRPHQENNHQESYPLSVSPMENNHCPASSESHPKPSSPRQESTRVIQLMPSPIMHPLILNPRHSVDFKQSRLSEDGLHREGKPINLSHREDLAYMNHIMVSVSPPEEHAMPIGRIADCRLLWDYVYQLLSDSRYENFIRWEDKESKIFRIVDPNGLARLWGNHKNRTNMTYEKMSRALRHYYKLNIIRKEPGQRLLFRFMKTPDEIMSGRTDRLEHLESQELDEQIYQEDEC
Sequence of ETV1 (P50549 whole entry): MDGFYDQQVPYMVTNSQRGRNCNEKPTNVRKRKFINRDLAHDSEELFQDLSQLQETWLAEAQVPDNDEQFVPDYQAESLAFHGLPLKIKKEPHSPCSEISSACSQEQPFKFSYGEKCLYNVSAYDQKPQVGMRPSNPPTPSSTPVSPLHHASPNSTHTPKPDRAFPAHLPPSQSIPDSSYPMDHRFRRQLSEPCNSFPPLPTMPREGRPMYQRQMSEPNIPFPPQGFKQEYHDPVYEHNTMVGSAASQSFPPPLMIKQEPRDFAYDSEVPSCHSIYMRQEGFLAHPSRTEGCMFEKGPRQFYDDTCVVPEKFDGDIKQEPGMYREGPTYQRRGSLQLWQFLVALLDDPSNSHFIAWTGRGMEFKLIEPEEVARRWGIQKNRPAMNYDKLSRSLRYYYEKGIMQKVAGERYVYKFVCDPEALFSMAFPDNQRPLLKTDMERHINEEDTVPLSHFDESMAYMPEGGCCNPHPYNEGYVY
Sequence of ELF4 (Q99607 whole entry): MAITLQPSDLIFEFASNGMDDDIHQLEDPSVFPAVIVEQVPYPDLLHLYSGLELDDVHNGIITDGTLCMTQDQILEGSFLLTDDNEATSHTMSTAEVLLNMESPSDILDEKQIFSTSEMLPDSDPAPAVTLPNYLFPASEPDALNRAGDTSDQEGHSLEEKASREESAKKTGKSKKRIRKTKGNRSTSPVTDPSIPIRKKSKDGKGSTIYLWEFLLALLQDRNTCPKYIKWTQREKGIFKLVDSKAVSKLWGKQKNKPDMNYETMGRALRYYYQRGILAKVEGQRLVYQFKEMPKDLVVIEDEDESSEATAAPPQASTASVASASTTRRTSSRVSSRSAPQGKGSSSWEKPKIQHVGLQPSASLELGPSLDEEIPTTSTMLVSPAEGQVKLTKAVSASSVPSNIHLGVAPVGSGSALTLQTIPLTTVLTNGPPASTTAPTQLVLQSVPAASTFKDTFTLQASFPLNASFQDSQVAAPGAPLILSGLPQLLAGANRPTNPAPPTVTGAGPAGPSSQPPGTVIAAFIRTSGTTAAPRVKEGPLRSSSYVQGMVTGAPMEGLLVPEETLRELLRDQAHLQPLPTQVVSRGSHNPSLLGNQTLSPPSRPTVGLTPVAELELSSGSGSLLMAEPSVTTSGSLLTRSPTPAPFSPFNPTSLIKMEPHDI

## GTCACG
ERG
  binding signal: 1.06 fold enrichment (6-mer frequency, TF over GST control)
EHF
  binding signal: 1.07 fold enrichment (6-mer frequency, TF over GST control)
ELK3
  binding signal: 1.02 fold enrichment (6-mer frequency, TF over GST control)
SPIC
  binding signal: 1.04 fold enrichment (6-mer frequency, TF over GST control)
ELF4
  binding signal: 1.07 fold enrichment (6-mer frequency, TF over GST control)
ELK4
  binding signal: 1.08 fold enrichment (6-mer frequency, TF over GST control)
ELF3
  binding signal: 1.02 fold enrichment (6-mer frequency, TF over GST control)
ETV1
  binding signal: 1.1 fold enrichment (6-mer frequency, TF over GST control)
ERF
  binding signal: 1.08 fold enrichment (6-mer frequency, TF over GST control)
SPDEF
  binding signal: 1.02 fold enrichment (6-mer frequency, TF over GST control)
ETV7
  binding signal: 1.04 fold enrichment (6-mer frequency, TF over GST control)
ETV6
  binding signal: 1.04 fold enrichment (6-mer frequency, TF over GST control)
